Only some compounds are listed: those with a hit (about 2.4% of all), similar ones and a draw of the others.
A3G deaminase = blocks human APOBEC3G single-stranded DNA deamination | Q9HC16 | recombinant A3G, ssDNA deamination FAM/TAMRA fluorescence | inhibition, % at 20 µM | hit rate 0.28% among 330,000 | AID 493012;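 active = inhibition of at least 40% at 20 µM, with no more than 30% in the related APOBEC3A deaminase screen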;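 also: plate controls were DMSO wells with A3G for no effect and wells lacking A3G enzyme for full effect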
CR mimetic SO = yeast age-related superoxide inhibition as caloric restriction mimetic; S. cerevisiae aged cells, superoxide DHE fluorescence; hits give low values; superoxide response (% of plate mean), % at 10 µM; hit rate 0.18% among 330,000; AID 2690;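 active = superoxide response under a set limit, about three screen SD below normal, cut at about 65% in these data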;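 also: yeast aged for seven days with compound at 30 °C before DHE staining; 100% = average MFI of all compound-treated wells on the plate with controls excluded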
PfM18AAP inh-1 = PfM18AAP enzyme inhibition; recombinant PfM18AAP, H-Glu-NHMec fluorogenic cleavage; inhibition, % at 7.35 µM; hit rate 1.2% among 290,000;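 active = inhibition above the campaign mean inhibition over all tested compounds plus 3 SD, cut at about 28% in these data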;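 also: 0% = plate median of test compound wells and 100% = 2 mM ZnCl2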
A3A deaminase = blocks human APOBEC3A ssDNA deamination | P31941 | recombinant A3A, FAM/TAMRA ssDNA deamination fluorescence | inhibition, % at 20 µM | hit rate 0.41% among 330,000 | AID 493011;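 active = at least 40% inhibition at 20 µM here, with at most 30% in a related deaminase screen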;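 also: plate controls were A3A with DMSO for no effect and wells lacking A3A enzyme for full effect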
Target sequence (P31941 whole entry, looked up): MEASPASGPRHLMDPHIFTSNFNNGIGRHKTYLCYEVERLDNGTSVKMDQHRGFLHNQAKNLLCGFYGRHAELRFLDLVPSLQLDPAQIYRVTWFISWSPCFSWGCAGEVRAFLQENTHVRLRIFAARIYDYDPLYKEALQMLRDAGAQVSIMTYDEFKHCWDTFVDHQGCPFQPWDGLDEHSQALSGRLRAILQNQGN
PfG6PD inh = PfG6PD (Plasmodium falciparum) enzyme inhibition | PfGluPho enzyme, NADPH resazurin-diaphorase fluorescence | inhibition, % at 20 µM | hit rate 0.78% among 350,000;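 active = inhibition reaching at least a set limit at 20 µM in the primary screen, cut at about 59% in these data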;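 also: 0% = DMSO wells with substrate and 100% = DMSO wells lacking glucose-6-phosphate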
PfM18AAP inh-2 = confirmation of Plasmodium falciparum M18 aspartyl aminopeptidase inhibitors; shares compounds with PfM18AAP inh-1; recombinant PfM18AAP, H-Glu-NHMec fluorogenic cleavage; inhibition, % at 7.35 µM; hit rate 28% among 2,400; AID 2170;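 active = mean inhibition over replicate wells above the hit cutoff set for the earlier primary screen, cut at about 29% in these data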;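 also: 0% = median of test compound wells and 100% = 2 mM ZnCl2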
CTSL1 confirm = counter-screen for PFM18AAP inhibitors: confirmation of human cathepsin L inhibitors; purified cathepsin L1, Z-Leu-Arg-MCA fluorescence; inhibition, % at 5.96 µM; AID 2178; shares compounds with PfM18AAP inh-1; 2,400 tested, under 10 active;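 active = average inhibition across replicates above the hit cutoff set in the earlier primary screen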;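 also: 0% = median of test compound wells and 100% = Z-Phe-Ala-diazomethylketone 1 µM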
Target sequence (P07711 whole entry, looked up): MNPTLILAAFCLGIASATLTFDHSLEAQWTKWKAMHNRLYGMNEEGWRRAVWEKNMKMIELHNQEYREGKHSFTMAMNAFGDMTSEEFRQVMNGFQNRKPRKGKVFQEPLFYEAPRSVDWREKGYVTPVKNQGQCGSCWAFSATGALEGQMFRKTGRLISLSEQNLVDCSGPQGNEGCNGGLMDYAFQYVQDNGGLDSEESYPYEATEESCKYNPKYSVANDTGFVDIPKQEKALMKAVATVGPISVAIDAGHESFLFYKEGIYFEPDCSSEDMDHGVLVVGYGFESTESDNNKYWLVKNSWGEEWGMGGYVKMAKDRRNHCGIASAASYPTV
An asterisk follows results filed as active; . = no result shown.

SMILES | A3G deaminase | CR mimetic SO | PfM18AAP inh-1 | A3A deaminase | PfG6PD inh | PfM18AAP inh-2 | CTSL1 confirm
O=c1cc(O)n(C2CCCCCC2)c(=O)[nH]1 | -2.8 | 101.4 | 9.3 | -0.7 | -11.8 | . | .
CC(C(=O)Nc1ncn[nH]1)N1C(=O)c2ccccc2C1=O (stereo unspecified) | -5.5 | 81.4 | 50.6* | 0.8 | 6.8 | 51.5* | -5.0
CC(C)C1C(=O)N(Cc2cn(Cc3ccco3)nn2)CCS(=O)(=O)N1Cc1ccc(-c2ccc(F)cc2)cc1 (stereo unspecified) | . | . | . | . | 19.0 | . | .
CC(=O)c1sc(NCc2ccc(C)cc2)nc1C | -2.6 | 94.1 | 2.0 | 3.4 | -15.8 | . | .
Cc1ccc(C(C[N+](=O)[O-])c2c(C)[nH]n(-c3ccccc3)c2=O)cc1 (stereo unspecified) | -2.7 | 99.0 | 24.7 | -0.8 | -3.9 | . | .
O=C(CCc1nc(-c2ccccc2Cl)no1)NCC1CCCO1 (stereo unspecified) | -6.2 | 106.0 | -5.2 | -7.3 | 10.3 | . | .
O=C(c1ccsc1)N1CCCC(N2CCOCC2)C1 (stereo unspecified) | -3.4 | 83.6 | 1.0 | -0.8 | -6.3 | . | .
Cc1cccc(Oc2ccccc2NC(=O)C2=COCCO2)c1 | -5.8 | 78.1 | . | -1.4 | -22.4 | . | .
COc1cccc(OC)c1C(=O)NC(=O)NNc1cc(C(F)(F)F)cc(C)n1 | -8.2 | 111.5 | 40.4* | -1.1 | 4.6 | -0.9 | 2.8
NC(=O)c1ccc(-n2nnnc2SCC(=O)c2ccc(O)c(O)c2)cc1 | -5.5 | 116.5 | 50.7* | -3.2 | -47.7 | 28.8* | -1.1
CC(=O)Nc1ccc(NC(=O)CSc2nc3[nH]ncc3c(=O)n2-c2ccccc2)cc1 | -3.8 | 104.3 | 48.7* | -1.5 | -4.8 | 1.0 | -5.5
N#CC1(NC(=O)CN2C(=O)c3ccc([N+](=O)[O-])cc3C2=O)CCCCC1 | -7.8 | 95.5 | . | -2.2 | -14.0 | . | .
Cc1cc(C(=O)Nn2cnnc2)ccc1[N+](=O)[O-] | -0.4 | 91.0 | 46.2* | 0.6 | 5.0 | 51.1* | 5.7
CC/C(=C/c1sc2ccccc2[n+]1CC)SC | -9.9 | 85.4 | 45.8* | -8.1 | 13.0 | -32.4 | 4.7
Cc1cccc(NC(=O)CSc2nc3[nH]ncc3c(=O)[nH]2)c1C | -6.1 | 109.8 | 41.8* | -0.7 | -15.1 | 27.7 | -4.3
O=C(CC(=O)Nc1cccc(Cl)c1Cl)Nc1cccc(Cl)c1Cl | -4.3 | 99.8 | -9.1 | 1.8 | 2.9 | . | .
COc1ccc(S(N)(=O)=O)cc1C(=O)N(C)CC(=O)Nc1ccc(N2CCOCC2)cc1 | -6.1 | 82.1 | 12.3 | -4.2 | -10.3 | . | .
CN1CCN(c2ccc3sc(-n4ccc5ccccc54)nc3c2)CC1 | . | . | . | . | 24.7 | . | .
CCN(C(=O)C1CCCN1S(=O)(=O)c1ccc2c(c1)n(C)c(=O)c(=O)n2C)c1ccccc1 (stereo unspecified) | -3.0 | 91.2 | 7.5 | -1.0 | 12.3 | . | .
O=C(NCc1ccc(F)cc1)N1[C@H]2CC[C@@H]1C=C(c1ccc(F)cc1OCc1ccccc1)C2 | . | . | . | . | 7.9 | . | .
Cc1ccc2c(c1)N(CC(=O)NCc1cccnc1)C(=O)CO2 | -0.2 | 100.0 | 81.2* | 3.7 | -5.6 | -56.7 | 1.1
CSc1ccc(C(=S)N2CCN(Cc3ccccc3)CC2)cc1 | 0.6 | 94.4 | 41.3* | 0.4 | 34.0 | 9.6 | 2.6
CCOC(=O)c1c(CN(C)C)n(-c2ccc(C)cc2)c2cc(Br)c(O)cc12 | -3.7 | 108.8 | 37.6* | -4.2 | 33.9 | -37.6 | 3.0
O=c1nc(N/N=C/c2c[nH]c3ccccc23)cn[nH]1 | -3.3 | 110.8 | 40.2* | 1.3 | 6.6 | 0.5 | -3.2
COCCCNC(=S)NNC(=S)NCCCOC | 4.4 | 108.2 | 32.3* | 2.5 | 0.4 | -14.6 | -6.5
Cc1cc(C(=O)N/N=C/c2ccc(O)c(O)c2O)c(C)n1-c1ccccc1 | . | . | 48.6* | . | 47.7 | 17.8 | -3.1
COc1cc(C(c2c(C)[nH][nH]c2=O)c2c(C)[nH][nH]c2=O)cc(Br)c1OC | -4.0 | 96.3 | 37.7* | -3.8 | 12.9 | 16.3 | -3.2
CC1CC(C)CN(CCCNC(=O)c2ccc3c(c2)NC(=O)CS3)C1 (stereo unspecified) | -4.5 | 84.0 | -2.7 | -6.0 | 6.3 | . | .
O=c1cccccc1NCc1ccccc1 | 22.7 | 101.6 | 41.9* | 11.2 | 19.8 | -40.7 | 3.0

Screening results from PubChem.
